# Results taken from the supplement of paper PMC8728848.
# Only a selection was taken, and the strongest signals are over-represented in it overall.
# Experiments:
# Assay in all cases: glycan array binding signal (z-score within array); higher = stronger binding
# Conditions in all cases: glycan notation: IUPAC condensed, linker removed
# [1] = target: Fuc(a1-2)Gal(b1-3)GalNAc(b1-4)[Neu5Ac(a2-3)]Gal(b1-4)Glc
# Summary of the method: (§1)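 Negative Z-scores can be read as non-binding. The Z-score is calculated within each array and then averaged across arrays of one protein sequence at different concentrations or buffers and across linkers. Arrays, 3228 in all, were curated from the Consortium for Functional Glycomics database and kept only where the protein sequence was available.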
# [2] = target: Fuc(a1-2)Gal(b1-3)GlcNAc6S
# Summary of the method: as §1
# [3] = target: Fuc(a1-2)Gal(b1-3)[Fuc(a1-4)]GlcNAc
# Summary of the method: as §1
# [4] = target: Fuc(a1-2)Gal(b1-4)GlcNAc(b1-2)[Fuc(a1-2)Gal(b1-4)GlcNAc(b1-4)]Man(a1-3)[Fuc(a1-2)Gal(b1-4)GlcNAc(b1-2)Man(a1-6)]Man(b1-4)GlcNAc(b1-4)GlcNAc
# Summary of the method: as §1
# [5] = target: Fuc(a1-2)Gal(b1-4)GlcNAc(b1-6)GalNAc
# Summary of the method: as §1
# [6] = target: Fuc(a1-2)Gal6S(b1-4)Glc6S
# Summary of the method: as §1
# [7] = target: Fuc(a1-2)[Gal(a1-3)]Gal(b1-4)GlcNAc(b1-2)Man(a1-3)[Fuc(a1-2)[Gal(a1-3)]Gal(b1-4)GlcNAc(b1-2)Man(a1-6)]Man(b1-4)GlcNAc(b1-4)[Fuc(a1-6)]GlcNAc
# Summary of the method: as §1
# [8] = target: Fuc(a1-2)[Gal(a1-3)]Gal(b1-4)GlcNAc(b1-3)[Fuc(a1-2)[Gal(a1-3)]Gal(b1-4)GlcNAc(b1-6)]GalNAc
# Summary of the method: as §1
# [9] = target: Fuc(a1-2)[Gal(a1-3)]Gal(b1-4)GlcNAc(b1-6)GalNAc
# Summary of the method: as §1
# [10] = target: Fuc(a1-2)[Gal(a1-3)]Gal(b1-4)[Fuc(a1-3)]Glc
# Summary of the method: as §1
# [11] = target: Fuc(a1-2)[GalNAc(a1-3)]Gal(b1-3)GlcNAc(b1-3)GalNAc
# Summary of the method: as §1
# [12] = target: Fuc(a1-2)[GalNAc(a1-3)]Gal(b1-4)[Fuc(a1-3)]GlcNAc
# Summary of the method: as §1
# [13] = target: Fuc(a1-2)[GalNAc(a1-3)]Gal(b1-4)[Fuc(a1-3)]GlcNAc(b1-3)GalNAc
# Summary of the method: as §1
# [14] = target: Fuc(a1-3)[Gal(b1-4)]Glc6S
# Summary of the method: as §1
# [15] = target: Fuc(a1-3)[Gal(b1-4)]GlcNAc(b1-2)Man(a1-3)[Fuc(a1-3)[Gal(b1-4)]GlcNAc(b1-2)Man(a1-6)]Man(b1-4)GlcNAc(b1-4)GlcNAc
# Summary of the method: as §1
# Gal(a1-3)Gal = target: Gal(a1-3)Gal
# Summary of the method: as §1
# [16] = target: Gal(a1-3)Gal(b1-3)GlcNAc(b1-6)GalNAc
# Summary of the method: as §1
# Gal(b1-3)GalNAc = target: Gal(b1-3)GalNAc
# Summary of the method: as §1
# [17] = target: Gal(b1-3)GalNAc(b1-3)Gal(a1-4)Gal(b1-4)Glc
# Summary of the method: as §1
# [18] = target: Gal(b1-3)GalNAc(b1-4)[Neu5Ac(a2-3)]Gal(b1-4)Glc
# Summary of the method: as §1
# [19] = target: Gal(b1-3)GlcNAc(a1-3)Gal(b1-4)GlcNAc
# Summary of the method: as §1
# [20] = target: Gal(b1-3)GlcNAc(b1-3)Gal(b1-4)Glc
# Summary of the method: as §1
# [21] = target: Gal(b1-3)GlcNAc(b1-3)Gal(b1-4)GlcNAc(b1-6)[Gal(b1-3)GlcNAc(b1-3)]Gal(b1-4)Glc
# Summary of the method: as §1
# [22] = target: Gal(b1-3)GlcNAc(b1-3)GalNAc
# Summary of the method: as §1
# [23] = target: Gal(b1-3)[Fuc(a1-4)]GlcNAc(b1-3)Gal(b1-4)[Fuc(a1-3)]GlcNAc
# Summary of the method: as §1
# Gal(b1-4)Glc = target: Gal(b1-4)Glc
# Summary of the method: as §1
# [24] = target: Gal(b1-4)GlcNAc(b1-2)Man(a1-3)[Gal(b1-4)GlcNAc(b1-2)Man(a1-6)]Man(b1-4)GlcNAc(b1-4)GlcNAc
# Summary of the method: as §1
# [25] = target: Gal(b1-4)GlcNAc(b1-2)Man(a1-3)[Gal(b1-4)GlcNAc(b1-2)Man(a1-6)][Gal(b1-4)GlcNAc(b1-4)]Man(b1-4)GlcNAc(b1-4)[Fuc(a1-6)]GlcNAc
# Summary of the method: as §1
# [26] = target: Gal(b1-4)GlcNAc(b1-2)Man(a1-6)Man(b1-4)GlcNAc(b1-4)GlcNAc
# Summary of the method: as §1
binder,measurement,setting,value
Pwp5 ND (Candida glabrata) (protein) MGSSHHHHHHSSGLVPRGSHMASANPVPLTNVCYFPEEYPRQAGFRAITAGLASTILQGSVDELLNYSGLSSLTTQQTTTTTPNFQLPTLPLPTNVYGLTVVPLYLLVQLQGYFVPPVSGQYTFSLENTNDAAIIFFGNPSAFPCGDLSAWPQASADDITVTDGTFPSRTLFLKAGVAYPMRISYYNSLGSGNLAVSFTDPGGTKRTNWNGYIWRYNSCSTCTYT,glycan array binding signal (z-score),[1],-0.235
same,glycan array binding signal (z-score),[2],-0.214
same,glycan array binding signal (z-score),[3],0.311
same,glycan array binding signal (z-score),[4],2.82
same,glycan array binding signal (z-score),[5],3.91
same,glycan array binding signal (z-score),[6],2.41
same,glycan array binding signal (z-score),[7],0.284
same,glycan array binding signal (z-score),[8],-0.58
same,glycan array binding signal (z-score),[9],0.176
same,glycan array binding signal (z-score),[10],-0.527
same,glycan array binding signal (z-score),[11],0.59
same,glycan array binding signal (z-score),[12],-0.827
same,glycan array binding signal (z-score),[13],-0.156
same,glycan array binding signal (z-score),[14],3.45
same,glycan array binding signal (z-score),[15],1.55
same,glycan array binding signal (z-score),Gal(a1-3)Gal,-0.029
same,glycan array binding signal (z-score),[16],-0.579
same,glycan array binding signal (z-score),Gal(b1-3)GalNAc,-0.212
same,glycan array binding signal (z-score),[17],3.41
same,glycan array binding signal (z-score),[18],-0.51
same,glycan array binding signal (z-score),[19],-0.125
same,glycan array binding signal (z-score),[20],-0.276
same,glycan array binding signal (z-score),[21],-0.519
same,glycan array binding signal (z-score),[22],-0.596
same,glycan array binding signal (z-score),[23],0.251
same,glycan array binding signal (z-score),Gal(b1-4)Glc,-0.548
same,glycan array binding signal (z-score),[24],-0.247
same,glycan array binding signal (z-score),[25],-0.557
same,glycan array binding signal (z-score),[26],0.775
